VACV Venus inh = vaccinia inhibition (Venus reporter); Potency, µM (doses to about 36.5 µM), without a hit: top-dose activity change, negative = inhibition, actives largely listed as inhibitors; Vaccinia virus Venus reporter expression, fluorescence; AID 720580; 330,000 tested, 0.46% active; calls by dose curve; tested in A549 cells; note: potency is the fitted concentration of half-maximal effect; nearly all actives have a fitted effect of over 30% in size
HCV inhibitor = inhibitors of hepatitis C virus infection. Huh7.5.1 HCVcc-Cre infection, luciferase reporter, 44 h. Potency, µM (top dose mostly 41.8 µM), for inactives: at the highest dose activity change, negative = inhibition, most hits filed as inhibitors. 340,000 tested, 3.4% active; active = well fitted inhibition curve with a large enough effect; inconclusive = small, poorly fitted or top-dose-only effect, or another doubt; inactive = no such curve, though single readings can be large or run the other way; note: potency is the fitted concentration of half-maximal effect
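Antiviral activity was scored by luciferase reporter output from cells infected with HCVcc-Cre (~0.5 moi) in presence of compound, 44 h infection period, cells seeded 1,000/well 4 h prior.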
VACV mCherry inh = inhibitors of vaccinia virus infection (mCherry reporter signal) | Vaccinia virus mCherry reporter infection, fluorescence | 310,000 tested, 0.63% active | Potency, µM (doses to about 36.5 µM), for the others: at the highest dose activity change, negative = inhibition, usual class: inhibitors; calls by dose curve; tested in A549 cells; note: potency is the fitted concentration of half-maximal effect; nearly all actives have a fitted effect of over 35% in size
FMDV inh = blocks foot and mouth disease virus. Potency, µM (series often up to 57.9 µM), for inactives: at the top dose activity change, negative = inhibition, hits mostly inhibitors. FMDV antiviral cell-based qHTS. 410,000 tested, 1.2% active; calls by dose curve; tested in HEK293T cells; note: read-out not given here; potency is the fitted concentration of half-maximal effect; nearly all actives have a fitted effect of over 45% in size
HCMV antiviral = blocks human cytomegalovirus replication. HFF cells, HCMV-luciferase reporter, 72 h; stronger effect = lower value. activity change, negative = inhibition, % at 57.5 µM. 410,000 tested, 4.5% active. AID 1259415; in the data active = activity change below about -60%; inconclusive = no clear call, values can overlap the other calls; inactive = above about -39%
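Steps: HFFs plated, 16 h 37C; compounds added; HCMV-luciferase added to MOI 1 PFU/cell; 72 h 37C; OneGlo reagent, 5 min room temperature; luminescence read, normalized to controls.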
Active calls of the source: *; i = inactive; ? = inconclusive; . = no result shown; [ ] = another dose, or the depositor's remark. The list is not random: actives were taken first. Their share in the collection is about 7.3%. % is set by controls: 0 for no effect and ±100 for the full control effect.

SMILES | VACV Venus inh | HCV inhibitor | VACV mCherry inh | FMDV inh | HCMV antiviral
Cc1ccc(C(C(=O)NCC2CCCO2)N(C(=O)c2snc(C(N)=O)c2N)c2ccc(F)cc2)o1 (stereo unspecified) | 14% | -12% | -10% | -14% | -75*
Cc1noc(C)c1CSc1nc2ccccc2c(=O)n1-c1ccccc1 | -22% | 4µM* | . | ? | 64
CCc1ccc(S(=O)(=O)N(C(=O)c2ccncc2)c2ccc3oc(C)c(C(=O)OC)c3c2)cc1 | -21%[7.34 µM] | . | -21%[7.34 µM] | -5% | -64*
Cc1c(C(=O)Nc2cc(F)ccc2F)sc2nc(-c3ccc(F)cc3)cn12 | -19% | . | -17% | 7% | ?
Cc1ccc(S(=O)(=O)c2nnn3c2nc(NCc2ccccc2)c2sccc23)cc1 | ? | . | ? | -15% | ?
COc1ccc(-c2nc3sc(CCNC(=O)C(=O)Nc4ccc(C)c(F)c4)c(C)n3n2)cc1 | -7% | . | -3% | 28% | 20
Cc1ccc(NC(=S)NNc2ncc(C(F)(F)F)cc2Cl)c(C)c1 | ? | ? | -26% | ? | -37
CC(Oc1ccccc1F)C(=O)N1CCC(c2nc3ccccc3o2)CC1 (stereo unspecified) | -5% | . | 2% | 0% | ?
Cn1c(SCc2ccc(F)cc2)nc2ccc(C(=O)NCc3ccc(F)cc3)cc21 | -22% | . | -16% | ? | -69*
Cc1ccc(-n2cnc3c(sc4nc(N5CCOCC5)c5c(c43)CCCC5)c2=O)cc1 | . | ? | . | ? | -35
COc1ccc(N(C(=O)c2snc(C(N)=O)c2N)C(C(=O)NC2CCCCC2)c2ccc(C)o2)cc1 (stereo unspecified) | -14% | ? | -17% | -15% | -70*
COc1ccccc1Cc1noc(-c2cc(Cl)ccc2OC)n1 | -9% | 7.1µM* | i | 10% | -38
Cc1ccccc1NS(=O)(=O)c1ccc(C(=O)NCc2ccccc2CN2CCCC2)cc1 | -24% | . | -14% | -22% | -3
Cn1c(SCC(=O)Nc2ccc(F)cc2)nc2c(c1=O)SCC2 | -11% | ? | -18% | 0% | -1
N#Cc1ccc(CSc2nnc(-c3cccc(S(=O)(=O)N4CCCCC4)c3)o2)cc1 | ? | ? | . | -28% | -66*
N#Cc1cccc(-c2cc(NCc3ccccc3)ncn2)c1 | . | . | . | -2% | .
CNC(=S)N/N=C1\C(=O)c2cccc3cccc1c23 | -14% | 3% | i | 3% | -106*
CC(C)N1CCc2c(sc(NC(=O)c3ccco3)c2C(N)=O)C1 | -26% | -12% | ? | 0% | -76*
Cc1cc(C(=O)CSc2nnc(Nc3ccccc3F)s2)c(C)n1CC1CCCO1 (stereo unspecified) | -15% | 6.3µM* | i | ? | -11
Cc1ccc(C(=O)N2CCN(c3ccc(Cl)cc3)CC2)cc1 | -24% | 4% | -8% | -15% | -21
Cc1oc(-c2ccccc2)nc1C(=O)O | -16% | 17% | i | -3% | 1
C/C(=N/NC(=O)CNC(=O)C1COc2ccccc2O1)c1ccc2c(c1)OCCO2 (stereo unspecified) | -2% | -30% | 0% | 0% | -73*
COCCCNC(=O)c1ccc(Cn2c(=O)c3ccccc3n(CC(N)=O)c2=O)cc1 | 20% | . | 27% | 11% | 9
Cn1c(-c2ccccc2)cc2c3no[n+]([O-])c3ccc21 | ? | 2.5µM* | -13%[1.46 µM] | 5% | -102*
COc1ccc2oc(-c3ccccc3)c(C(N)=O)c2c1 | . | -19% | . | 20% | -22
SMILES | VACV Venus inh | HCV inhibitor | VACV mCherry inh | FMDV inh | HCMV antiviral
Cc1ccccc1-n1nc(CO)c(C(=O)NCc2cccnc2)n1 | 1% | . | 1% | -7% | -6
Cc1nn(S(=O)(=O)c2ccc(C(C)(C)C)cc2)c(C)c1S(=O)(=O)N1CCC(C)CC1 | -10% | . | -14% | 24% | -9
CCN1CCN(c2nc3c(S(=O)(=O)c4ccc(Br)cc4)nnn3c3ccsc23)CC1 | ? | . | ? | 17% | 13
CC(=O)Nc1ccc(-c2csc(Nc3ncccn3)n2)cc1 | . | 6% | . | 67% | 0
Cc1ccc(CCNC(=O)CCCn2c(=O)c3ccccc3n(CC(=O)Nc3cc(Cl)ccc3C)c2=O)cc1 | -29% | . | ? | 0% | 25
CCOC(=O)c1c(NC(=O)C(C)OC(=O)c2ccc(NC(=O)CC#N)cc2)sc2c1CCCC2 (stereo unspecified) | -19% | ? | -26% | -26% | 7
Cc1c(C(=O)NCCN(C)C)oc2c1-c1nn(Cc3cccc(Cl)c3)cc1CC2 | -4% | . | -6% | -15% | -68*
O=C(COc1ccc(Br)cc1Cl)NC(=S)Nc1ccccn1 | . | 5% | . | -2% | -16
Cc1nc(-c2ccc(C(=O)Nc3cccc(F)c3)cc2)cs1 | -5% | 3.5µM* | 0% | ? | 24
N#Cc1ccc(NC(=O)N[C@H]2CC[C@@]34CCCN3C(=O)CCC[C@H]4C2Cc2ccccc2)cc1 (stereo partly specified) | . | . | . | . | 1
Cc1cc(C)n2nc(C)c(-c3ccccc3)c2n1 | . | -29% | . | -11% | 0
O=c1oc2ccccc2cc1-c1cn2cccnc2n1 | . | -9% | . | 14% | 75
COc1ccccc1/C=N/NC(=O)c1cc2c(OC)c(OC)ccc2[nH]1 | . | ? | . | 4% | -13
Cc1cc(Oc2ccccc2)nc(C#N)n1 | -8% | . | i | . | .
Cc1cc(=O)n2nc(N3CCC(C(=O)Nc4ccc(Br)c(C)c4)CC3)sc2n1 | 12% | . | 37% | -24% | -13
COc1ccc(CNC(=O)c2ccc3c(c2)nc2n3CCC(C)C2)c(OC)c1 (stereo unspecified) | -7% | . | -13% | 21% | ?
COc1ccccc1N=Nc1nc(-c2ccccc2)c(-c2ccccc2)[nH]1 | 15% | 11µM* | i | -3% | 4
COc1ccccc1-c1nnc(C2CCN(C(=O)c3cccc(C)c3)CC2)o1 | -10% | . | -14% | 11% | -65*
Cc1cc(Nc2ccc(C)c(Cl)c2)n2nc(Cc3ccccc3)nc2n1 | -1% | . | -18% | ? | -14
O=c1[nH]c(=O)n(Cc2ccco2)c2c1C(C(F)(F)F)(C(F)(F)F)N=C(c1ccc(F)cc1)N2 | . | ? | . | 4.5µM* | 43
CCOc1cc2sc(N3CCC(C(=O)Nc4ccccc4Cl)CC3)nc2cc1Br | -17% | . | 2% | 4% | -12
CCc1noc(C)c1C(=O)N1CCCSC1=Nc1ccccc1 | -10% | 13% | -23% | 0% | -22
CC(C)c1ccccc1NC(=O)COC(=O)CCN1C(=O)/C(=C\C=C\c2ccccc2)SC1=S | 12% | 3% | -3% | ? | -86*
COc1ccc(-c2nn(CC(=O)NCc3ccccc3)c3c2cnc2ccc(F)cc23)cc1 | -1% | . | -2% | 20% | 29
Cc1cccc(OCC(=O)N2CCC(c3nc4ccccc4o3)CC2)c1C | -8% | . | 5% | -13% | -24
Fc1ccc(Nc2nc(SCc3cccc(F)c3)nc3ccccc23)cc1 | -12% | . | -1% | -3% | -87*
COc1ccc(OCc2cc(/C=N\NC(=O)c3ccccc3)ccc2OC)cc1 | -12% | ? | -6% | 9% | ?

From PubChem BioAssay
